Growth data for 15 compounds are collected here from PubChem BioAssay (NCI).

Structures are written as SMILES. About 83,000 compounds went through this panel and 20% of them were active in at least one assay; those are over-represented in the sample as a whole.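 Results are percent growth after 48 hours of single-concentration exposure. 100 means growth as in untreated cells, lower positive values show inhibition; negative values down to -100 show cell death.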 A number with no mark means an inactive call. The source made the active and inactive calls. How the source made its calls: active means growth percent below 10; inactive means the rest.

Holding throughout (test): NCI-60 one-dose screen, 48 h (100 = growth as untreated, 0 = no growth, -100 = all killed)
One test deals with T-47D breast. The settings on record: 10 µM unless noted.
The next test deals with BT-549 breast. To be noted: 10 µM unless noted.
Another test deals with MDA-MB-435 melanoma. To be noted: 10 µM unless noted.
Another test has as its system SW-620 colon. To be noted: 10 µM unless noted.
Another test deals with MCF7 breast. To be noted: 10 µM unless noted.
Another test relates to HCT-116 colon. To be noted: 10 µM unless noted.
The next test deals with HCC-2998 colon. To be noted: 10 µM.
For the next test, the system named is KM12 colon. The settings on record: 10 µM unless noted.

Turning to `CN1[C@@H]2CC[C@H]1/C(=C\c1ccccc1)C1=C2[C@@H](c2ccccc2)C(C#N)=C(N)O1`, the growth with T-47D breast is 58.6%; in the test on BT-549 breast it was 67%; in the test with MDA-MB-435 melanoma, 98.5%; with SW-620 colon, 98.2%; with MCF7 breast it was 85.2%; in the test on HCT-116 colon, 49.9%. Further, the growth is 87.7% in the test with HCC-2998 colon and 85.3% with KM12 colon.

Regarding `CC1=CC2c3oc(-c4ccccc4)c(C(=O)c4ccccc4)c3CNC2C=C1` (stereo not given), the growth in the test on T-47D breast is 91.3%; in the test with BT-549 breast it was 103%; in the test on MDA-MB-435 melanoma, 107%; with SW-620 colon, 97.1%; with MCF7 breast it was 84.2%; with HCT-116 colon it was 92.2%. Moreover, the growth with HCC-2998 colon was 102%; with KM12 colon, 101%.

Consider `CN(C)C/C=C/C(=O)Nc1cc2c(Nc3ccc(F)c(Cl)c3)ncnc2cc1O[C@H]1CCOC1`, for which the growth with T-47D breast was -6.55% (active); with BT-549 breast, -1.8% (active); in the test with MDA-MB-435 melanoma it was 2.71% (active); in the test with SW-620 colon, -22.6% (active); in the test with MCF7 breast, 3.59% (active); in the test with HCT-116 colon, -59.8% (active). Besides, the growth in the test with HCC-2998 colon is -71% (active); with KM12 colon, -0.867% (active).

In the case of `CCN(CC)C(=O)C[N+](C)(C)CCOC(c1ccccc1)c1ccccc1`, the growth with T-47D breast is 105%; in the test with BT-549 breast it was 99.3%; in the test with MDA-MB-435 melanoma, 93.2%; in the test on SW-620 colon it was 111%; with MCF7 breast, 93.4%; in the test with HCT-116 colon, 99.4%. Further, the growth in the test with HCC-2998 colon was 93%; in the test on KM12 colon, 102%.

Consider `COc1ccc(Cl)c(Nc2nc3ccccc3nc2NS(=O)(=O)c2cccc(NC(=O)C(C)(C)N)c2)c1`, for which the growth with T-47D breast was -19.8% (active); with BT-549 breast, 28%; in the test on MDA-MB-435 melanoma it was 53.5%; with SW-620 colon, 65.7%; with MCF7 breast, 20.3%; with HCT-116 colon it was 47%. Also, the growth was 54.8% with HCC-2998 colon and 53.1% with KM12 colon.

`CCCCOc1nc2cc(Cl)ccc2cc1/C=C/c1cc(/C=C/c2cc3ccc(Cl)cc3nc2OCCCC)n(-c2ccccc2)n1`: the growth was 65.7% in the test with T-47D breast; 89.3% with BT-549 breast; 112% in the test with MDA-MB-435 melanoma; 105% in the test with SW-620 colon; 94.5% in the test on MCF7 breast; 85.3% with HCT-116 colon. The growth with HCC-2998 colon is 102%; with KM12 colon, 94.9%.

As to `COc1cccc2cc(-c3nc(C4CCC(C(=O)O)CC4)n4ncnc(N)c34)[nH]c12` (stereo not given), the growth with T-47D breast was -30.2% (active); in the test on BT-549 breast, -11.5% (active); with MDA-MB-435 melanoma, -8.42% (active); in the test with SW-620 colon it was 14.4%; with MCF7 breast, 6.71% (active); with HCT-116 colon, 26.3%. Besides, the figures for the growth with HCC-2998 colon and in the test on KM12 colon were 23.1% and 18.4%, respectively.

On to `CN(C)CCn1c(=O)c2c3cc4c(cc3n(CCN(C)C)c2c2ccc(Cl)cc21)OCO4`, for which the growth with T-47D breast is 57.2%; with BT-549 breast, 63.6%; with MDA-MB-435 melanoma, 70.7%; in the test with SW-620 colon, -14.7% (active); with MCF7 breast it was 21.3%; with HCT-116 colon, -79.4% (active). The growth was 81.7% with HCC-2998 colon and 45.1% with KM12 colon.

Consider `CO[C@H]1C[C@@H]2CC[C@@H](C)[C@@](O)(O2)C(=O)C(=O)N2CCCC[C@H]2C(=O)O[C@H]([C@H](C)C[C@@H]2CC[C@@H](O)[C@H](OC)C2)CC(=O)[C@H](C)/C=C(\C)[C@@H](O)[C@@H](OC)C(=O)[C@H](C)C[C@H](C)\C=C/C=C/C=C/1C`, for which the growth in the test on T-47D breast is -5.21% (active); in the test with BT-549 breast, 20.3%; in the test on MDA-MB-435 melanoma, 36.9%; with SW-620 colon, 51.3%; in the test with MCF7 breast, 7.85% (active); in the test with HCT-116 colon, 39.5%. Further, the growth in the test on HCC-2998 colon is 58.6%; with KM12 colon, 42.8%.

For `COc1ccc2c(CCc3ccc(Cl)cc3)c3[n+](cc2c1OC)CCc1cc2c(cc1-3)OCO2`, the growth was 24.9% with T-47D breast; 18.5% in the test with BT-549 breast; 1.77% (active) with MDA-MB-435 melanoma; 73.2% with SW-620 colon; 60.4% with MCF7 breast; 36.5% in the test on HCT-116 colon. Further, the growth in the test on HCC-2998 colon is 36.2%; with KM12 colon, 34.4%.

On to `Cc1ccc2oc(=O)cc(-c3cc(-c4cc5ccccc5oc4=O)nc(N)c3C#N)c2c1`, for which the growth in the test on T-47D breast is 59.7%; with BT-549 breast, 57.2%; in the test on MDA-MB-435 melanoma it was 65.7%; in the test with SW-620 colon it was 83.5%; in the test on MCF7 breast it was 78.1%; with HCT-116 colon, 51.4%. The growth in the test on HCC-2998 colon is 93%; with KM12 colon it was 65.7%.

On to `C[C@]12O[C@H](C[C@]1(O)CO)n1c3ccccc3c3c4c(c5c6ccccc6n2c5c31)CNC4=O`, for which the growth in the test with T-47D breast is -24.4% (active); in the test with BT-549 breast, -68.5% (active); with MDA-MB-435 melanoma, -80.1% (active); with SW-620 colon, 3.8% (active); in the test on MCF7 breast it was -55.2% (active); in the test with HCT-116 colon, 0.7% (active). The growth was -49.6% (active) in the test on HCC-2998 colon and -18.5% (active) in the test on KM12 colon.

Consider `Cc1nc2ccc(-n3ncc(C(=O)c4cc5ccccc5[nH]4)c3N)cc2[nH]1`, for which the growth in the test with T-47D breast was 34.9%; in the test with BT-549 breast, 54%; in the test on MDA-MB-435 melanoma, 62.8%; in the test with SW-620 colon it was 43.7%; in the test on MCF7 breast, 44.2%; with HCT-116 colon it was 27.1%. The growth was 68.8% with HCC-2998 colon and 17.3% with KM12 colon.

For `CCCCCCC1(/C=N/NC(N)=O)NC(=O)NC1=O` (stereo not given), the growth is 87.8% in the test with T-47D breast; 94.1% with BT-549 breast; 101% with MDA-MB-435 melanoma; 104% in the test on SW-620 colon; 91.2% with MCF7 breast; 84.2% in the test with HCT-116 colon. Moreover, the growth was 94.5% in the test with HCC-2998 colon and 97% in the test with KM12 colon.

Turning to `CSc1nc2ncnc(SC)c2[nH]1`, the growth was 105% in the test on T-47D breast; 93.3% in the test on BT-549 breast; 100% in the test with MDA-MB-435 melanoma; 109% in the test on SW-620 colon; 93.1% with MCF7 breast; 81.4% with HCT-116 colon. Moreover, the growth was 113% in the test with HCC-2998 colon and 106% in the test with KM12 colon.
